High-throughput results as filed in PubChem BioAssay.
A selection: hits, their analogues and other compounds. The true share with any hit is near 3.6%.
Pf apPOL block: Pf-apPOL DNA polymerase inhibition; Recombinant Pf-apPOL, molecular beacon fluorescence, 1.5 h; inhibition, % at 10 µM; 210,000 tested, 0.25% active; AID 1794808
mHTT CaM bind: mHTT-calmodulin interaction abrogation. 190,000 tested, 3.6% active. inhibition, % at 15 µM. AlphaScreen His-mHTT/GST-CaM binding, luminescence;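 further: 0% = both proteins with DMSO and 100% = one protein alone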
An asterisk follows results filed as active; · = no result given. No stated cut-off is given here; in the data, active means inhibition above about 50%; inactive means the rest.

SMILES | Pf apPOL block | mHTT CaM bind
N#CC1(C#N)C2CCCCC23OC(=N)C1(C#N)C(c1cccnc1)O3 (stereo unspecified) | -9 | 13
Cc1ccc2nc(NC(=O)CSc3ccc(-n4cccn4)nn3)sc2c1 | -3 | -13
COc1ccc(-c2csc(Nc3ncccc3C)n2)cc1C | 5 | 26
COc1ccc(C2/C=C\CN(C(=O)C3CCCC3)CC(=O)N2Cc2ccc(F)cc2)cc1 (stereo unspecified) | -3 | 63*
CCCN1CC=C2C(C#N)=C(N)C(C#N)(C#N)C(c3ccc(-c4ccccc4)cc3)C2C1 (stereo unspecified) | -6 | 63*
CC(C)C(=O)Nc1ccc(NC(=O)c2cccnc2)cc1 | 0 | -6
COc1ccc(OC)c(/C=C2\C(=O)Nc3ccc(Br)cc32)c1 | -1 | 54*
CN1CCN(Cc2ccc3c(c2)Cc2ccccc2-3)CC1 | 1 | 1
COc1ccc(S(=O)(=O)Nc2ccc3oc(=O)sc3c2)cc1 | -6 | 6
O=C1CC(c2ccccc2)CC2=C1C(c1ccc(F)c(Br)c1)Nc1ccccc1N2 (stereo unspecified) | -5 | 59*
CC1CCN(CC(O)COC2CCCC2)CC1 (stereo unspecified) | -2 | -1
C=CCn1c(C(=O)N2CCN(C(C)=O)CC2)cc2sc(C)cc21 | 2 | 10
Oc1cccc(Nc2nc(-c3ccc(Cl)cc3)cs2)c1 | -5 | 97*
O=C(O)COc1ccc2c(c1)OC(=Cc1cccc(Br)c1)C2=O | 15 | -3
CC1=NN(c2ccccc2)C(=O)C1N=Nc1ccc([N+](=O)[O-])cc1 (stereo unspecified) | -4 | ·
O=C(CSc1n[nH]c(-c2ccccc2)n1)c1ccc(O)cc1O | 0 | 1
CCOc1cccc(C2NC(C(=O)O)C3C(=O)N(c4ccc(C)cc4)C(=O)C23)c1O (stereo unspecified) | -7 | 6
CCOC(C)=C1SC(=S)NC1=O | 0 | ·
Cc1ccc(C)n1Cc1ccc(C(=O)O)cc1 | -15 | 53*
COCCNC(=O)C1CCN(Cc2cc3ccccc3n2Cc2ccccc2Cl)CC1 | 0 | 83*
Cc1c(Cl)cccc1Nc1nc(-c2ccccn2)cs1 | 1 | 100*
C(=Nc1c2ccccc2nc2ccccc12)c1cccc2c1OCOC2 | · | -3
COc1ccc(CN2c3cccc[n+]3CC2(O)c2ccc(Cl)cc2)cc1 (stereo unspecified) | 1 | 0
N#CC1=C(N)Oc2cc(N)ccc2C1c1cccs1 (stereo unspecified) | 7 | 20
CCN(CC)C(=O)CC(c1ccc(OC)cc1)c1c(OC)cc(OC)c2ccc(=O)oc12 (stereo unspecified) | -1 | 32
SMILES | Pf apPOL block | mHTT CaM bind
CC1CCN(C(=O)c2cn3ccnc(-c4ccccc4)c3n2)CC1 | 2 | -7
C=CCSc1nc2c(c(-c3ccc(C)o3)c1C#N)CCCC2 | -24 | -24
CN(C)c1ccc(/C=C2/SC(=Nc3ccccc3Cl)NC2=O)cc1 | -69 | 54*
Cc1sc2cc(C(=O)N3CCCCCC3)[nH]c2c1CN1CCOCC1 | -3 | 59*
COCCNC(=O)C1CCC(CNS(C)(=O)=O)CC1 (stereo unspecified) | 1 | -14
CCc1cccc(NC(=O)C2CCN(c3cc(=O)n(C)c(=O)n3C)CC2)c1 | -2 | 66*
O=C(CCc1cccc2[nH]ccc12)Nc1ccc2c(c1)OCO2 | -5 | 26
Clc1ccc(OCc2nc(-c3cccc(-c4ccn[nH]4)c3)no2)cc1 | 4 | 3
CCCc1cc(-c2[nH]ncc2-c2ccc3c(c2)OCCCO3)c(O)cc1OC | -7 | 76*
Fc1ccc(N2Cc3ccccc3C2)cc1 | · | -6
O=C(Nc1ccccc1)c1cccc2c3c([nH]c12)CCCC3 | -1 | 76*
Cc1cc(C)c(C#N)c(Oc2cccc(NC(=O)c3ccccc3Cl)c2)n1 | -4 | -3
Nc1c2c3c(c(Cl)ccc3[nH]c1=O)C(=O)c1ccccc1-2 | 0 | 13
NS(=O)(=O)c1ccc2c(c1)C1C=CCC1C(C(=O)O)N2 (stereo unspecified) | -1 | 40
CCC1(C)OC(=O)N(Cc2ccco2)C1(C)O (stereo unspecified) | · | 10
CC(=O)c1ccc(NC(=O)c2cc3ccccc3o2)cc1 | -1 | 0
NC(=O)c1ccccc1N=Cc1ccc([N+](=O)[O-])o1 | 1 | 4
O=[N+]([O-])c1cc2c(cc1CN1CCN(c3ccccc3)CC1)OCO2 | -1 | 15
Cc1ccc(NC(=O)C(c2ccccc2)c2ccccc2)c([N+](=O)[O-])c1 | -17 | 5
O=c1ccc2c(Cl)cc(Cl)c(O)c2[nH]1 | -3 | 12
Cc1cccc(N2CCN(S(=O)(=O)c3ccc4oc(C(=O)O)c(C)c4c3)CC2C)c1 (stereo unspecified) | -6 | 50
CCN1C(=O)/C(=C2\C=Cc3ccccc3N2CC)SC1=Nc1ccccc1 | -2 | 97*
O=[N+]([O-])c1ccc(S(=O)(=O)CC(Cl)CS(=O)(=O)Cc2ccccc2)cc1 (stereo unspecified) | 5 | 100*
O=[N+]([O-])c1ccc(OC2=C(c3ccccc3)N3CCN=C3S2)cc1 | -2 | 33
COc1ccc2cccc(NC(=O)c3ccco3)c2n1 | -7 | 12
SMILES | Pf apPOL block | mHTT CaM bind
COc1ccc(C(NC(=O)CCc2ccccc2)c2ccc3cccnc3c2O)cc1OC (stereo unspecified) | -4 | 100*
CCN(CC)Cc1c(O)ccc2c1OC(=Cc1c[nH]c3ccccc13)C2=O | -31 | 72*
CCOc1ccc(C2C(=O)c3ccccc3C2=O)cc1 | -1 | -4
Cc1nccn1CCNC(=O)C1COc2ccccc2O1 (stereo unspecified) | -9 | -21
COc1cc(C=C2Oc3cc(OCC#N)cc(C)c3C2=O)cc(OC)c1OC | -5 | -6
COc1ccccc1CCN1COc2ccc3c(=O)c(-c4ccccc4)coc3c2C1 | -20 | -6
O=[N+]([O-])c1cc(C(F)(F)F)ccc1N1CCCCC1 | 1 | ·
N#CC1=C(N)C(C#N)(C#N)C(c2ccc(I)cc2)C=C1C1CC1 (stereo unspecified) | 1 | 58*
O=C(C1CCN(c2nc3ccc(-c4ccncc4)nc3s2)CC1)N1CCCC1 | -6 | 10
Cc1cc(-c2nnc(NC(=O)C3CCCN(S(=O)(=O)c4cccs4)C3)o2)nn1C (stereo unspecified) | -8 | 51*
CCN1CCCc2cc(C(=O)NCc3ccc(OC)cc3OC)sc21 | -6 | 21
Cc1ccc(-c2csc(=Nc3ccc(F)cc3)n2CCO)cc1 | 0 | 63*
CC1CCCN(C(=O)C2CCN(CCc3cn(C)c4ncccc34)CC2)C1 (stereo unspecified) | 0 | 0
COc1ccc(CC(=O)N2CCc3c(c(C(=O)NCc4ccc(F)cc4)nn3C)C2)cc1 | -6 | 74*
N#Cc1cccc(-c2cn3c(n2)N(C(=O)COc2ccccc2)CCC3)c1 | -1 | 55*
Cc1nc(C(=O)Nc2ccccc2)c(C)n1C1CCN(S(C)(=O)=O)CC1 | -1 | 2
